In the library only some 11% were active in any assay of this set; here they are far more common.
HCV inhibitor: HCV inhibition. Huh7.5.1 HCVcc-Cre infection, luciferase reporter, 44 h. Potency, µM (series often up to 41.8 µM), without a hit: at the highest dose activity change, negative = inhibition, usual class: inhibitors. 3.4% of 340,000 active; further: on the % scale 0 is the no-effect control and ±100 the full control effect
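Seed cells (1,000/well) for 4 h; treat with compound and infect with HCVcc-Cre, moi about 0.5. Incubate 44 h, then detect luciferase activity.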
VACV mCherry inh: vaccinia inhibition (mCherry reporter) | Vaccinia virus mCherry reporter infection, fluorescence | Potency, µM (titrated, usually from 36.5 µM), for inactives: at the highest dose activity change, negative = inhibition, usual class: inhibitors | 0.63% of 310,000 active | AID 720579; calls by dose curve; tested in A549 cells; further: on the % scale 0 is the no-effect control and ±100 the full control effect; nearly all actives have a fitted effect of over 35% in size
NS1 inh: influenza NS1 inhibition | 0.4% of 270,000 active | Potency, µM (series often up to 46.1 µM), without a hit: top-dose activity, positive = more growth; calls by dose curve; further: actives are rising curves; nearly all actives have a fitted effect of over 50% in size
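In this qHTS, NS1 from influenza A is expressed in budding yeast, where it slows growth. Cells are switched from glucose to 2% galactose medium (pH 6.0, -URA), treated with compound, and growth recovery is read at OD600.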
Pf growth 96h: P. falciparum growth inhibition at 96 hour, primary screen for plastid delayed-death inhibitors | 6.9% of 320,000 active | P. falciparum luciferase reporter growth, 96 h | Potency, µM (series often up to 28.7 µM), for inactives: top-dose activity change, negative = inhibition, usual class: inhibitors; further: on the % scale 0 is the no-effect control and ±100 the full control effect
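Erythrocytes infected with luciferase-expressing P. falciparum were dispensed at 2% hematocrit and 0.05% parasitemia (final), then incubated with compounds 96 hours at 37 C in 5% CO2. Luminescence after detection reagent addition reported growth.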
VACV Venus inh: inhibitors of vaccinia virus (Venus reporter). Vaccinia virus Venus reporter expression, fluorescence. Potency, µM (top dose mostly 36.5 µM), without a hit: at the top dose activity change, negative = inhibition, hits mostly inhibitors. 0.46% of 330,000 active; calls by dose curve; tested in A549 cells; further: on the % scale 0 is the no-effect control and ±100 the full control effect; nearly all actives have a fitted effect of over 30% in size
Pf growth 48h: P. falciparum growth inhibition at 48 hours (one generation); AID 504832; P. falciparum luciferase growth in erythrocytes, 48 h; 5.9% of 310,000 active; Potency, µM (doses to about 28.7 µM), for the others: at the highest dose activity change, negative = inhibition, most hits filed as inhibitors; further: on the % scale 0 is the no-effect control and ±100 the full control effect
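Luciferase-expressing P. falciparum in infected erythrocytes (2% hematocrit, 0.1% parasitemia final) in RPMI 1640/0.5% Albumax were exposed to compound for 48 hours at 37 C, 5% CO2; growth read as luminescence.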
Starred values were filed as active, the others as inactive; i = inactive; u = inconclusive; x = not tested or not shown; ! = not confirmed by another sample; [ ] = dose if it differs, or a comment. Unless noted, the call rests on the fitted dose curve; in most records, active means well fitted inhibition curve with a large enough effect; inconclusive means small, poorly fitted or top-dose-only effect, or another doubt; inactive means no such curve, though single readings can be large or run the other way. Potency means the concentration at half of the fitted maximal effect.

SMILES | HCV inhibitor | VACV mCherry inh | NS1 inh | Pf growth 96h | VACV Venus inh | Pf growth 48h
CC(C)CCNC(=O)C(c1ccc(O)cc1)N(Cc1cccs1)C(=O)C1COc2ccccc2O1 (configuration not stated) | 13µM* | 11µM* | u | 47% | 28µM* | u
COc1ccc(-c2cn(-c3ccccc3)c(=S)[nH]2)cc1OC | 10µM* | x | 1% | -13% | x | 20%[0.00184 µM]
O=C(CN(c1ccc(F)cc1)S(=O)(=O)c1ccc2c(c1)OCCO2)N1CCOCC1 | 13% | 0% | -10% | 1µM* | -2% | 7%
COc1ccc(NS(=O)(=O)c2cc(NC(=O)c3cc(=O)c4ccccc4o3)ccc2OC)cc1 | -14% | -4% | x | u | -7% | 8.3µM*
O=C(NCC1CCCCC1)c1cccc([N+](=O)[O-])c1 | 3% | -18% | -18% | u | -4% | 5.2µM*
COc1ccc(-c2noc(C3CCCN(C(=O)c4ccccc4C)C3)n2)cc1 (configuration not stated) | 32µM* | -17% | -28% | u | -10% | u
COc1ccc(-c2cc(C)no2)cc1S(=O)(=O)N1CCCN(Cc2ccccc2Cl)C1 | u | x | -14% | 12µM* | x | u
CCOC(=O)c1c(S(=O)(=O)N2CCCC(C(=O)Nc3ccc(C)cn3)C2)c(C)n(C)c1C (configuration not stated) | -1% | -1% | 6% | 17% | -2% | 13µM*
Cn1c(SCc2ccc(Cl)cc2)nnc1C1CC1 | 3% | i | 5% | 4% | -8% | 23%
CCC(=O)Nc1sc(Cc2ccc3c(c2)OCO3)c(C)c1C(N)=O | -19% | x | -79% | -12% | x | u
Cc1nc(N2CCOCC2)c2c3c(sc2n1)CCC3 | u | -20% | x | u | -15% | 10µM*
COc1ccc2[nH]c(=O)c(C(c3nnnn3C(C)(C)C)N(Cc3ccco3)CC3CCCO3)cc2c1 (configuration not stated) | 13% | -4% | -19% | 5.9µM* | -16% | 9.3µM*
CC1(C)Oc2cc3oc(C(=O)O)cc(=O)c3cc2-c2ccccc21 | x | -1% | x | x | 0% | x
CCOC(=O)c1cc2c(s1)-c1c(C)cccc1OC2 | -3% | i | -59% | u | -7% | x
CN(C)S(=O)(=O)c1cc(NC(=O)CSc2cccc[n+]2[O-])ccc1Cl | 12% | x | x | u | x | -11%
C=CCSc1nc(=O)n2ccc(C)cc2n1 | -25% | i | x | u | 1% | 11%
O=C(NCc1ccco1)C(=O)c1c[nH]c2ccccc12 | 16% | x | -10% | 25% | x | 19%
CCn1ncc(Br)c1C(=O)Nc1ccc(OC(F)(F)F)cc1 | 6% | x | 3% | 5% | x | 29%
CCOc1cc(C(=O)Nc2ccncc2)cc(OCC)c1OCC | u | i | 3% | u | -6% | 5.2µM*
COc1cc(NC(=S)NC(=O)c2c(OC)cccc2OC)ccc1NC(=O)c1cccs1 | u | u | 7% | 9% | u | 5.2µM*
CCN1CCN(Cc2ccc(NC(=O)c3cc(NC(=O)c4cc5cccc(OC)c5o4)cc(OC)c3)cc2C(F)(F)F)CC1 | -20% | u | -35% | 0.29µM* | 13µM*! | 0.83µM*
Cc1nc(NC(=O)c2ccccc2)sc1-c1csc(NCc2ccccc2)n1 | u | u | u | x | -20% | u
Cc1ccc(NC(=O)N2CCCC2C(=O)NCCC2=CCCCC2)cc1 (configuration not stated) | -20% | x | -6% | 23% | x | -13%
O=[N+]([O-])c1ccc2[nH]c3c(c2c1)CCCC3 | 11µM* | x | x | 3% | x | -2%
CCN(CC)CCCNCC(=O)Nc1ccc2c(c1)CCC2 | 10µM* | i | x | -19% | -4% | u
COC(=O)[C@@]1(Cc2ccc(F)cc2)[C@H]2c3cc(C(=O)N(C)C)n(Cc4cc(C)n(C)n4)c3C[C@H]2CN1C(=O)c1ccccc1 | x | -17% | x | x | -21% | x
CCOC(=O)C1=C[C@@]2(CC)CCCN3CCc4c(n1c1ccccc41)[C@H]32 | x | x | x | -1% | x | 6µM*
COc1cc(NC(=O)c2ccc(C)cc2)c(OC)cc1NC(=O)CN1CCCCC1 | u | -5% | -6% | u | -30% | u
COc1ccccc1N(CC(=O)Nc1cc(C)on1)S(=O)(=O)c1cccc(C(F)(F)F)c1 | -5% | x | x | u | x | 13µM*
